Structures are written as SMILES. “And” between values parts separate entries of the source, which are not always exact repeats. Equal entries are not always repeated. The source made the active and inactive calls. Entries that show only a call come without a potency. The call rests on the fitted dose curve; in most records, active means well fitted activation curve with a large enough effect; inconclusive means small, poorly fitted or top-dose-only effect; inactive means no such curve, though single readings can be large or run the other way.

The target in the assay is Cytochrome P450 3A4 (Homo sapiens) (UniProt P08684). The assay can be described thus: qHTS Assay for Activators of Cytochrome P450 3A4 (AID 885). Further: nearly all actives have a fitted effect of over 65% in size. The conditions noted are these: recombinant CYP3A4, Luciferin-PPXE luminescence, 60 min; series mostly up to 57.1 µM. The method in brief: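 Human CYP3A4 dealkylates Luciferin-PPXE to luciferin, which luciferase detection converts to light. Substrate was at its KM (25uM), buffer 200mM KPO4, reaction 60 min at RT.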
Sequence of Cytochrome P450 3A4 (Homo sapiens) (P08684 whole entry, looked up): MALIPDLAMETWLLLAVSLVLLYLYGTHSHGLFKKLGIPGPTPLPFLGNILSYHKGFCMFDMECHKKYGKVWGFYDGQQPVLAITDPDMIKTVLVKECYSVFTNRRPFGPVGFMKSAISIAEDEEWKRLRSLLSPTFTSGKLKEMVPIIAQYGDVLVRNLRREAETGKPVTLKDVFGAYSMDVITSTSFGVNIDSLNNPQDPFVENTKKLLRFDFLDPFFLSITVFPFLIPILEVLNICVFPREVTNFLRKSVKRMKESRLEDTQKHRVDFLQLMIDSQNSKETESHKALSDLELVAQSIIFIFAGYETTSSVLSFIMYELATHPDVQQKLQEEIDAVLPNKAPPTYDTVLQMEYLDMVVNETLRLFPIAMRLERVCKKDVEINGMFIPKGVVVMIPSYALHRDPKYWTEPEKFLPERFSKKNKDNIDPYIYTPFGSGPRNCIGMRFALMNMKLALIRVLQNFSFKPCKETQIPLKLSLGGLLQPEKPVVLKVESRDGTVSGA
Regarding `COC(=O)[C@@H]1C[C@@H]2CC[C@@H](O)C[C@@H]2N1Cc1ccc(OC)cc1`, the Potency entry was “inactive”.

Take `CC(C)(C)N1C(=O)[C@H]2[C@H]3[C@H](O)[C@H](O)C/C(=N/OC[C@@H](O)COCc4ccco4)[C@@H]3CC[C@@H]2C1=O`: the activity change, positive = activation is -87.2% [at 11.4 µM] (inactive).

With `FC(F)(F)c1ccc(CN2C[C@@H]3C(c4ccc(Cl)nc4)C4(c5cccnc5)CC3(C4)[C@H]2c2ccccc2)cc1` (stereo partly specified), the Potency result is “inactive”.

Take `CCC1=C2CC[C@H]3C(=O)N(CC)C(=O)[C@H]3[C@H]2[C@@]2(Cc3ccccc3)C(=O)N(Cc3ccccc3)C(=O)N2C1=O`: the Potency result was “inactive”.

With `FC(F)(F)c1ccc(C2[C@H]3CN(Cc4cccnc4)[C@H](c4ccccc4)C34CC2(c2ccccc2)C4)cc1` (stereo partly specified), the Potency result is “inactive”.

Turning to `CCCNC(=O)OC[C@@H]1O[C@H](CCO/N=C(\C)CCN2CCCCc3nc(C)c(C)cc32)C=C[C@@H]1Oc1ccc(OC)cc1`, the activity change, positive = activation was -95.5% [at 11.4 µM] (inactive).

`C=CC[C@@H]1C=C[C@H](O/N=C\[C@@H](C)[C@H](OCc2ccccc2)C(C)C)[C@H](CO)O1`: the activity change, positive = activation is -73.8% [at 11.4 µM] (inactive).

As for `C[C@@H](c1ccccc1)N1C(=O)[C@H]2[C@H]3[C@H](O)[C@H](O)C/C(=N/OC[C@@H](O)COCc4ccco4)[C@H]3CC[C@@H]2C1=O`, the activity change, positive = activation was -66.6% [at 11.4 µM] (inactive).

As to `CCC1=C(OC(=O)N(CC)CC)N2C(=O)OC(=NCC(=O)OC)[C@]2(Cc2ccccc2)[C@H]2C1=CC[C@H]1C(=O)N(CC(=O)OC)C(=O)[C@H]12`, the Potency entry was “inactive”.

For the molecule `COC(=O)C/C=C\[C@@H](C)[C@@H](/C=N\O[C@@H](C)CN1CCCCc2nc(C)c(C)cc21)NS(=O)(=O)c1ccc(C)cc1`, the activity change, positive = activation is -78.5% [at 11.4 µM] (inactive).

As for `Cc1ccc(S(=O)(=O)N[C@H]2COC(=O)C/C=C\[C@@H](C)[C@H](NS(=O)(=O)c3ccc(C)cc3)COC(=O)C/C=C\[C@H]2C)cc1`, the activity change, positive = activation is -62.5% [at 11.4 µM] (inactive).

Consider `C/C(CCN1CCCCc2nc(C)c(C)cc21)=N\OC[C@@H](O)COCc1ccco1`, for which the activity change, positive = activation is -64.3% [at 11.4 µM] (inactive).

On to `CC(=O)OC[C@@H]1O[C@H](C/C=N\O[C@@H](C)c2cc(-c3c(C)cc(C)cc3C)no2)C=C[C@@H]1OC(C)=O`, for which the activity change, positive = activation was -77.7% [at 11.4 µM] (inactive).

As for `CCCNC(=O)OC[C@@H]1O[C@H](CCO/N=C(\C)CCN2CCCc3nc(C)c(C)cc32)C=C[C@@H]1Oc1ccc(OC)cc1`, the activity change, positive = activation is -70.1% [at 11.4 µM] (inactive).

Take `CCC1=C(OC(=O)N(CC)CC)N2C(=O)OC(=NCCc3c[nH]c4ccccc34)[C@]2(C)[C@H]2C1=CC[C@H]1C(=O)N(CC(=O)OC)C(=O)[C@H]12`: the Potency result was “inactive”.

`CCN1C(=O)[C@H]2[C@H]3[C@H](O)[C@H](O)C/C(=N/O[C@@H](C)c4cc(-c5c(C)cc(C)cc5C)no4)[C@@H]3CC[C@@H]2C1=O`: the activity change, positive = activation was -72.9% [at 11.4 µM] (inactive).

For the molecule `CCCOc1ccc(Br)cc1-c1cc(-c2ccc(Cl)cc2)[nH]c1-c1ccncc1`, the Potency result is “inactive”.

In the case of `C#CCCCO/N=C1/C[C@@H](O)[C@@H](O)[C@@H]2[C@@H]3C(=O)N([C@@H](C)c4ccccc4)C(=O)[C@H]3CC[C@@H]12`, the activity change, positive = activation was -86% [at 11.4 µM] (inactive).

On to `CN1C[C@@H]2C(c3ccccc3)C3(c4cccnc4)CC2(C3)[C@H]1c1ccccc1` (stereo partly specified), for which the Potency entry is “inactive”.

As to `CO[C@@H]1COC(=O)C/C=C\[C@H](C)[C@@H](NS(=O)(=O)c2ccc(C)cc2)COC(=O)C/C=C\[C@@H]1C`, the activity change, positive = activation was -70.4% [at 11.4 µM] (inactive) and -70.5% [at 11.4 µM] (inactive).

As to `COC(=O)c1ccc(C(NC(=O)OCc2ccccc2)/C(I)=C/[C@@H](C)C(=O)NCc2ccc(C)o2)cc1` (stereo partly specified), the Potency result is “inactive”.

With `Cn1c(N)c(C(=O)COC(=O)c2cc(-c3ccccc3)nc3ccccc23)c(=O)n(C)c1=O`, the Potency result is “inactive”.

As to `NC(N)=NCCC[C@H](NC(=O)CC1(CC(=O)N2CCN(C3c4ccccc4NC(=O)c4ccccc43)CC2)CCCC1)C(=O)NCCn1c(=O)n(-c2ccccc2)n(-c2ccccc2)c1=O` (stereo partly specified), the Potency entry is “inactive”.

For the molecule `Cc1c(C(=O)NC2CCCCC2)sc2nc3ccc(N)cc3n12`, the Potency result was “inactive”.

In the case of `FC(F)(F)c1ccc(C2[C@H]3CN(Cc4cccnc4)[C@H](c4ccccc4)C34CC2(c2cccnc2)C4)cc1` (stereo partly specified), the Potency entry was “inactive”.

`CCC1=C2CC[C@H]3C(=O)N(CC)C(=O)[C@H]3[C@H]2[C@@]2(Cc3ccccc3)C(=O)N(CCOC)C(=O)N2C1=O`: the Potency result is “inactive”.

(Values after PubChem BioAssay (NCATS).)
